From ChEMBL document CHEMBL1961873, “Compounds: GSK PKIS; Assays: Nanosyn kinase panel” (2012) come the findings set out here.

In general, inhibition refers to the drop in the measured response relative to a control, in per cent.

Assay [1] addresses Platelet-derived growth factor receptor beta (Homo sapiens) (UniProt P09619). Particulars: at 1 µM.
Assay [2] concerns the target Tyrosine-protein kinase FRK (Homo sapiens) (UniProt P42685). Particulars: at 0.1 µM.
The target is the same in assay [3]. Particulars: at 1 µM.
Assay [4] concerns the target Protein-tyrosine kinase 2-beta (Homo sapiens) (UniProt Q14289). Particulars: at 0.1 µM.
For assay [5] the target is unchanged. As to conditions: at 1 µM.
For assay [6], the target named is Proto-oncogene tyrosine-protein kinase receptor Ret (Homo sapiens) (UniProt P07949). As to conditions: at 0.1 µM.
Assay [7] shares this target. Particulars: at 1 µM.
For assay [8], the system named is Proto-oncogene tyrosine-protein kinase receptor Ret (Homo sapiens), P07949 [V804L]. Particulars: at 0.1 µM.
For assay [9] the test system is unchanged. Particulars: at 1 µM.
In assay [10] the test system is Proto-oncogene tyrosine-protein kinase receptor Ret (Homo sapiens), P07949 [Y791F]. As to conditions: at 0.1 µM.
Proto-oncogene tyrosine-protein kinase receptor Ret (Homo sapiens), P07949 [Y791F], sequence (P07949 whole entry Y791F): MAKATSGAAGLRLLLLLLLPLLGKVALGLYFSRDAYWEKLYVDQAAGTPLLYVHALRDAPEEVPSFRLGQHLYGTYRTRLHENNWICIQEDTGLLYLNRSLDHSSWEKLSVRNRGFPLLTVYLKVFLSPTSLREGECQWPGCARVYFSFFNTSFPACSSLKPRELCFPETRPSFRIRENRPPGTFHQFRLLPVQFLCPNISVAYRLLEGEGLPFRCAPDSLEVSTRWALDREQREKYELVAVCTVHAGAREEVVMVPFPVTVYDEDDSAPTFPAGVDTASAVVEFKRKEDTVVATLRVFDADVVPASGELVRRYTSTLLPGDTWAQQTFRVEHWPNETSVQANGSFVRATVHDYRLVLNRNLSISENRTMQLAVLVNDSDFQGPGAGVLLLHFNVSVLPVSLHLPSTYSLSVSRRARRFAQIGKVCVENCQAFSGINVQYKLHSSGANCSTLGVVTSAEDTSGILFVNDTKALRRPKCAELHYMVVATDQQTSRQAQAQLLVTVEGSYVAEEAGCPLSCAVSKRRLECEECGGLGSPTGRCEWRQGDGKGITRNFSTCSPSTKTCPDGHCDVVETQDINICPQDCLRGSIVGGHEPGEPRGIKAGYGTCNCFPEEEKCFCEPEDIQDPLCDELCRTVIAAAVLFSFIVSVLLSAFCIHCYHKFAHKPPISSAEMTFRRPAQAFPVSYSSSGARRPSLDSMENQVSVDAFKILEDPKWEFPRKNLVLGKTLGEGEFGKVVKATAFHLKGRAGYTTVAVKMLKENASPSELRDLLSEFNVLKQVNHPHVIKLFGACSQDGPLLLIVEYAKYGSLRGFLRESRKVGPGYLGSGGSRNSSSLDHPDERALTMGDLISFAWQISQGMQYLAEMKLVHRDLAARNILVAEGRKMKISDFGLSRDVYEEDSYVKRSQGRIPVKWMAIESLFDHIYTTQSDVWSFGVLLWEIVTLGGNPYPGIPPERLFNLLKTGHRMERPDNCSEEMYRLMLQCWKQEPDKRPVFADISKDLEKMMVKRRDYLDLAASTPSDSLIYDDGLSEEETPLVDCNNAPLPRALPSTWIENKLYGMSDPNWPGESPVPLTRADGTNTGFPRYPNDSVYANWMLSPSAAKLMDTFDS

Proto-oncogene tyrosine-protein kinase receptor Ret (Homo sapiens), P07949 [V804L], sequence (P07949 whole entry V804L): as the sequence (P07949 whole entry Y791F) above, with F791Y, V804L counted along it
Proto-oncogene tyrosine-protein kinase receptor Ret (Homo sapiens), sequence (P07949 whole entry): as the sequence (P07949 whole entry Y791F) above, with F791Y counted along it
Tyrosine-protein kinase FRK (Homo sapiens), sequence (P42685 whole entry): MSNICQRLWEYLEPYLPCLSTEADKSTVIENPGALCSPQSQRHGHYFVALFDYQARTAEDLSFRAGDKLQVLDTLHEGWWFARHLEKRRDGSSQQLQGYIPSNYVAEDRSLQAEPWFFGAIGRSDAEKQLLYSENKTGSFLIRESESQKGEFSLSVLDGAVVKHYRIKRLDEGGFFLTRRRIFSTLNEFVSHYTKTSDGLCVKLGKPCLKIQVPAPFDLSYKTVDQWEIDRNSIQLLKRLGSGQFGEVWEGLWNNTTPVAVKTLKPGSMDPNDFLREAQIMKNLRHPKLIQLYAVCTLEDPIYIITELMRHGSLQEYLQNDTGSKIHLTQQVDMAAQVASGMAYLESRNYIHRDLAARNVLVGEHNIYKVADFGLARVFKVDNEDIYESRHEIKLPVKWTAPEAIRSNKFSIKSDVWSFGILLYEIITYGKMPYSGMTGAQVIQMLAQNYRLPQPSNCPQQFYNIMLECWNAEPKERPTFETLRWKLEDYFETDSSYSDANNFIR
Platelet-derived growth factor receptor beta (Homo sapiens), sequence (P09619 whole entry): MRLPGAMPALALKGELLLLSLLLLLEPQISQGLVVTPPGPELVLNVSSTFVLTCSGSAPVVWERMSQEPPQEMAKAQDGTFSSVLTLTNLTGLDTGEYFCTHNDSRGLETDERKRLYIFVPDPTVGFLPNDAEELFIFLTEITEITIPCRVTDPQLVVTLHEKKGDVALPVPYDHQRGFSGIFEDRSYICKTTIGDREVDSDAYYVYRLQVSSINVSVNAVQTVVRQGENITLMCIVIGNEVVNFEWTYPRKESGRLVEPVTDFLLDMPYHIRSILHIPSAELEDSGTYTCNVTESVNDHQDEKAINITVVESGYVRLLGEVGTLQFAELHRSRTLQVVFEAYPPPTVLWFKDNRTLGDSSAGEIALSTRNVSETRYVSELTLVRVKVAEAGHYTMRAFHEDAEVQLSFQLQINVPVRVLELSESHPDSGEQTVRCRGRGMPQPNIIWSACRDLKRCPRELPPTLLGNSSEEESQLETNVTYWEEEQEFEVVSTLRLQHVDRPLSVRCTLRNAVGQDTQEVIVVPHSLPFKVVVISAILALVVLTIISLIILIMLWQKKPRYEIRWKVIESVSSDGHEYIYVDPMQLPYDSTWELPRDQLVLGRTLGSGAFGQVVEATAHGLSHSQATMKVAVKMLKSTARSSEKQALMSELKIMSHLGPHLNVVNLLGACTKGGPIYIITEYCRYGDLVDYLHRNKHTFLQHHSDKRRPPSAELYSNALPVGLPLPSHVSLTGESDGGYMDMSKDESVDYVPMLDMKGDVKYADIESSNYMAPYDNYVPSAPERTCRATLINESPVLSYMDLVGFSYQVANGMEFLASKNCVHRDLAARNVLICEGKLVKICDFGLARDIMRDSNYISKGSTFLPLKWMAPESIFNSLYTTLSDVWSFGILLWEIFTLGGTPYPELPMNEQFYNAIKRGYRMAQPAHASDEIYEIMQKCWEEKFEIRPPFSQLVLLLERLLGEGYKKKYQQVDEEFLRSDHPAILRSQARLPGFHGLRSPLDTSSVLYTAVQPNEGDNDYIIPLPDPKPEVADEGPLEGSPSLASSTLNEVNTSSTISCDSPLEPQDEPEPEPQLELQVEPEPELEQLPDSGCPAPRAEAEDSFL
Protein-tyrosine kinase 2-beta (Homo sapiens), sequence (Q14289 whole entry, looked up): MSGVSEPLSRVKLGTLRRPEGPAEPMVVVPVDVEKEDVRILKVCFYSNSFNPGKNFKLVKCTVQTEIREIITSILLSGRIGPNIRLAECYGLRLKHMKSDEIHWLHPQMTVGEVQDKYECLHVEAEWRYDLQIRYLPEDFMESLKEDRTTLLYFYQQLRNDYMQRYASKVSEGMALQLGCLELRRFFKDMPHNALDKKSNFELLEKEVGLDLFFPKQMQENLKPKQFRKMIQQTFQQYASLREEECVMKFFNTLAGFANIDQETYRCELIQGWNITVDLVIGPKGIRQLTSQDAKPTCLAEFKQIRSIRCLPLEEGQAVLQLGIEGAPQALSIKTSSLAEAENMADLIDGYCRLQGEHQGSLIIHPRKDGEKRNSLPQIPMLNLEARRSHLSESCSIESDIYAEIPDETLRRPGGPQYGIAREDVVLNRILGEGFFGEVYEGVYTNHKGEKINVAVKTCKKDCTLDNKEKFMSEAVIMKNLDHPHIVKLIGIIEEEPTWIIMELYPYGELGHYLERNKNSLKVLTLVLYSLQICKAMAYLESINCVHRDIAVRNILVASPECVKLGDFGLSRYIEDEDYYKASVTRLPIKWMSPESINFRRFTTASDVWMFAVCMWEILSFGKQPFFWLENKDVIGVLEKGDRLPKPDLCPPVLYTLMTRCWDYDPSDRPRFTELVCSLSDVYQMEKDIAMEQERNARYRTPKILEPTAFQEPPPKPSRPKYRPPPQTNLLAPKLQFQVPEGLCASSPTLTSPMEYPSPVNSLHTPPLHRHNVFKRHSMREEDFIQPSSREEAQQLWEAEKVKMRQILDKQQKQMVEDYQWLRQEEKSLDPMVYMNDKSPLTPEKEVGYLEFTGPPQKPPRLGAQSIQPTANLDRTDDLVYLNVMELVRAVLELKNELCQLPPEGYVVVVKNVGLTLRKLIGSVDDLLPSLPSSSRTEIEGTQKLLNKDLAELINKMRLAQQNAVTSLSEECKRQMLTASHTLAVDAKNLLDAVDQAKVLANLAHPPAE

Take `CCn1c(-c2nonc2N)nc2c(C#CC(C)(C)O)nc(OC[C@H](N)c3ccccc3)cc21`: the inhibition was 57.2% in assay [1]; -0.38% in [2]; 2.68% in assay [3]; 1.28% in [4]; 9.96% in assay [5]; 6.89% in assay [6]. For the same compound, the inhibition in assay [7] amounted to 38%; in assay [8], 1.38%; in assay [9], 6.67%; in [10], 18.6%.

Regarding `CCCN1CCC(c2ccc(Nc3nc(Nc4cc(F)ccc4C(N)=O)c4cc[nH]c4n3)c(OC)c2)CC1`, the inhibition stood at 54.5% in [1]; 4.23% in assay [2]; 19.3% in assay [3]; 94.9% in assay [4]; 96.8% in assay [5]; 9.07% in [6]. Further, the inhibition stood at 28.1% in assay [7], 9.84% in assay [8], 51.4% in [9] and 10% in [10].

`CC(=O)Nc1cccc(C#Cc2cncnc2Nc2ccc(OCc3cccc(F)c3)c(Cl)c2)c1`: the inhibition in assay [1] was 6.94%; in assay [2], 0.81%; in [3], 2.51%; in [4] it was -2.17%; in [5], 4.14%; in assay [6], 6.84%. Also, the inhibition stood at 11% in [7], 5.7% in [8], 9.51% in assay [9] and 13.3% in assay [10].

Regarding `CCCN(CCS(C)(=O)=O)Cc1ccc(-c2ccc3ncnc(Nc4ccc(OCc5cccc(F)c5)c(Cl)c4)c3c2)o1`, the inhibition in assay [1] is 8.69%; in assay [2], 0.49%; in [3], 2.46%; in [4], 3.28%; in [5], -1.09%; in assay [6], 4.68%. The inhibition in assay [7] was determined as 7.59%; in [8], 1.01%; in assay [9], 5.01%; in [10], 2.4%.

As to `CC1=C(C(=O)Nc2cc(Cl)c3[nH]ncc3c2)C(c2ccc(C(F)(F)F)cc2)CC(=O)N1` (stereo not given), the inhibition came out at 3.69% in assay [1]; 3.64% in [2]; 7.85% in assay [3]; 5.71% in assay [4]; 9.35% in [5]; 4.22% in assay [6]. Further, the inhibition in [7] stood at 15.2%; in [8], 4.98%; in assay [9], 33.3%; in [10], 2.42%.

Turning to `COc1cccc(-c2c[nH]c3c(N/N=C/c4ccncc4)ncnc23)c1`, the inhibition in [1] stood at 81.1%; in assay [2] it was 1.61%; in assay [3] it was 3.28%; in assay [4], 2.76%; in assay [5], 9.78%; in [6], 10.7%. The inhibition in [7] amounted to 37.9%; in assay [8], 7.65%; in assay [9] it was 30.7%; in assay [10], 10.2%.

As for `NC(=O)c1sc(-n2cnc3ccc(C(F)(F)F)cc32)cc1OCc1ccccc1Br`, the inhibition in assay [1] turned out to be 7.98%; in assay [2], 2.51%; in assay [3], 2.35%; in [4] it was 9.64%; in [5], 12.8%; in assay [6], 1.18%. The inhibition turned out to be 4.33% in assay [7], 2.41% in [8], 3.36% in assay [9] and 3.67% in assay [10].

Take `CNC(=O)c1cncc(/C=C/c2ccccc2Cl)c1`: the inhibition was 20% in assay [1]; 0.04% in assay [2]; 0.05% in [3]; -1.7% in assay [4]; -0.21% in assay [5]; 4.56% in assay [6]. Besides, the inhibition in assay [7] was 7.64%; in assay [8], 0.9%; in assay [9], 10%; in assay [10] it was 0.47%.

For the compound `CCN1CCC(CC(=O)Nc2n[nH]c3nnc(-c4cccc(F)c4F)cc23)CC1`, the inhibition in [1] is 5.87%; in assay [2] it was 0.59%; in assay [3] it was -2.06%; in [4] it was 2.01%; in assay [5], 2.8%; in [6] it was 3.04%. Moreover, the inhibition turned out to be 1.36% in assay [7], 3.31% in [8], 3.73% in [9] and 4.22% in [10].

For the compound `CCN(CC)S(=O)(=O)c1ccc(OC)c(Nc2ncc(-c3ccccc3)o2)c1`, the inhibition in [1] was 63.8%; in [2], 1.39%; in assay [3], 9.88%; in assay [4] it was -0.93%; in assay [5], 16.5%; in assay [6], 9.2%. The inhibition in [7] was 36.2%; in [8] it was 3.84%; in assay [9], 21.3%; in assay [10] it was 5.14%.

Consider `CCn1cc(-c2ccnc3[nH]ccc23)c(-c2cccc(NC(=O)Nc3ccc(OCc4ccccc4)cc3)c2)n1`, for which the inhibition in assay [1] was determined as 3.09%; in assay [2], 1.32%; in assay [3] it was 1.39%; in assay [4] it was 3.44%; in assay [5], 3.88%; in [6], 0.08%. Besides, the inhibition in assay [7] was 0.88%; in [8] it was 0.99%; in assay [9] it was 0.01%; in assay [10] it was 2.29%.

On to `FC(F)(F)c1cccc(-c2nn3ncccc3c2-c2ccnc(Nc3ccc4c(c3)OCCO4)n2)c1`, for which the inhibition was 14.4% in [1]; 0.89% in assay [2]; 5.26% in [3]; -0.64% in assay [4]; 13.1% in assay [5]; 7.52% in assay [6]. In addition, the inhibition was 31.8% in assay [7], 4.11% in assay [8], 2.86% in assay [9] and 7.75% in assay [10].

As for `Cc1ccc2c(-c3ccnc(Nc4ccccc4)n3)c(-c3ccc(F)cc3)nn2n1`, the inhibition in [1] turned out to be 68.1%; in assay [2] it was 3.09%; in assay [3] it was 14.2%; in assay [4], 15.2%; in assay [5] it was 47.5%; in [6] it was 14.8%. For the same compound, the inhibition turned out to be 46.6% in assay [7], 1.27% in assay [8], 0.44% in assay [9] and 14.7% in assay [10].

Take `CCn1c(-c2nonc2N)nc2cnc(Oc3cccc(NC(=O)c4ccc(N(C)C)cc4)c3)cc21`: the inhibition is 6.43% in assay [1]; 1.12% in assay [2]; 0.64% in assay [3]; 1.13% in [4]; 3.58% in [5]; 3.06% in assay [6]. The inhibition in assay [7] is 4.26%; in [8] it was 3.42%; in assay [9] it was 6.51%; in assay [10] it was 3.78%.

As for `CCOc1ccc2c(-c3ccnc(Nc4cccc(C(F)(F)F)c4)n3)cnn2n1`, the inhibition was 20.5% in assay [1]; 2.02% in assay [2]; 0.63% in [3]; -2% in [4]; 3.33% in [5]; 0.9% in [6]. The inhibition in [7] is 5.18%; in assay [8] it was 5.38%; in [9] it was 6.22%; in [10], 7.78%.

With `c1ccc(COc2ccc(Nc3ncnc4ccc(-c5ccco5)cc34)cc2)cc1`, the inhibition was 0.57% in assay [1]; -0.18% in [2]; 0.89% in [3]; -2.12% in [4]; 1.9% in assay [5]; 1.71% in assay [6]. The inhibition is 2.96% in assay [7], 1.93% in assay [8], 2.59% in assay [9] and 1.88% in assay [10].

With `COc1ccc(-c2cc(-c3c[nH]nc3-c3ccccn3)ccn2)cc1`, the inhibition in assay [1] was 31.9%; in assay [2], 3.08%; in [3], 2.92%; in assay [4], 7.68%; in assay [5], 13.9%; in assay [6] it was 5.33%. Besides, the inhibition was 5.9% in assay [7], 4.29% in assay [8], 5.73% in [9] and 6.24% in [10].

Regarding `COc1ccc(-c2cc3c(N)ncnc3o2)cc1`, the inhibition was 11.2% in [1]; 0.49% in assay [2]; 0.16% in assay [3]; -4.88% in assay [4]; 8.21% in assay [5]; -1.19% in [6]. The inhibition is 0.94% in [7], 0.48% in assay [8], 2.98% in assay [9] and 2.13% in assay [10].

Regarding `CN(C)CCOc1ccc(-c2nc(-c3ccncc3)c(-c3ccc4c(c3)CC/C4=N\O)[nH]2)cc1`, the inhibition in assay [1] stood at 15.7%; in assay [2], 2.18%; in assay [3] it was 1.99%; in [4], 5.76%; in assay [5], 10.5%; in assay [6] it was 5.96%. For the same compound, the inhibition was 7.06% in assay [7], 3.07% in assay [8], 6.45% in [9] and 2.28% in assay [10].
